{"source": "the supplement of paper PMC12024529"}
{"test_system": "HEK293 WT BDD-FVIII-Gluc", "assay": "secreted FVIII-Gluc luciferase Z-score vs DMSO control; higher = more FVIII-Gluc secretion", "details": "5 µM", "description": "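Natural plant-compound library (480 compounds, ST catalogue IDs) screened on HEK293 cells stably expressing WT BDD-FVIII-Gaussia luciferase fusion at 5 µM. Secreted Gluc activity in the medium is given as a Z-score relative to DMSO controls.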"}
{"smiles": "COc1cc2nc(N3CCN(C(=O)c4ccco4)CC3)nc(N)c2cc1OC", "secreted FVIII-Gluc luciferase Z-score": 0.161}
{"smiles": "COc1cc(=O)n(C)c2c(OCC(O)C(C)(C)O)cccc12", "note": "(centres undefined)", "secreted FVIII-Gluc luciferase Z-score": -1.05}
{"smiles": "COc1ccc(C2CC(=O)c3c(O)cc(OC4OC(COC5OC(C)C(O)C(O)C5O)C(O)C(O)C4O)cc3O2)cc1O", "note": "(centres undefined)", "secreted FVIII-Gluc luciferase Z-score": 0.438}
{"smiles": "CCc1cn(C2CC(O)C(CO)O2)c(=O)[nH]c1=O", "note": "(centres undefined)", "secreted FVIII-Gluc luciferase Z-score": -0.382}
{"smiles": "O=c1[nH]c(=O)c2ncn([C@@H]3O[C@H](CO)[C@@H](O)[C@H]3O)c2[nH]1", "secreted FVIII-Gluc luciferase Z-score": 0.541}
{"smiles": "CC(C)CC(N)C(=O)O", "note": "(centres undefined)", "secreted FVIII-Gluc luciferase Z-score": 0.117}
{"smiles": "COc1c(C)c2c(c(O)c1C/C=C(\\C)CCC(=O)O)C(=O)OC2", "secreted FVIII-Gluc luciferase Z-score": -4.24}
{"smiles": "OCc1ccccc1O[C@@H]1O[C@H](CO)[C@@H](O)[C@H](O)[C@H]1O", "secreted FVIII-Gluc luciferase Z-score": 0.752}
{"smiles": "N[C@H](CCC(=O)O)C(=O)O", "secreted FVIII-Gluc luciferase Z-score": -0.453}
{"smiles": "Nc1ncnc2c1ncn2C1OC(CO)C(O)C1OP(=O)(O)O", "note": "(centres undefined)", "secreted FVIII-Gluc luciferase Z-score": -0.295}
{"smiles": "O=c1c(O)c(-c2ccc(O)c(O)c2)oc2c(O[C@@H]3O[C@H](CO)[C@@H](O)[C@H](O)[C@H]3O)c(O)cc(O)c12", "secreted FVIII-Gluc luciferase Z-score": 1.19}
{"smiles": "COc1ccc2[nH]c(=O)c3c(c2c1)OC(C)(C)C=C3", "secreted FVIII-Gluc luciferase Z-score": -1.14}
{"smiles": "O=c1c(O)c(-c2ccc(O)cc2)oc2ccc(O)cc12", "secreted FVIII-Gluc luciferase Z-score": 0.433}
{"smiles": "OC1CCC2Cc3ccccc3N=C12", "note": "(centres undefined)", "secreted FVIII-Gluc luciferase Z-score": -0.361}
{"smiles": "COc1cc(/C=C/C(=O)CC(=O)/C=C/c2ccc(O)c(OC)c2)ccc1O", "secreted FVIII-Gluc luciferase Z-score": 0.567}
{"smiles": "C=C(C)[C@H]1CC=C(C)C(=O)C1", "secreted FVIII-Gluc luciferase Z-score": 0.764}
{"smiles": "COc1c(O)cc2oc3cc(O)c(CC=C(C)C)c(O)c3c(=O)c2c1CC=C(C)C", "secreted FVIII-Gluc luciferase Z-score": 0.316}
{"smiles": "O[C@@H]1COC2C1OC[C@@H]2O", "note": "(some centres undefined)", "secreted FVIII-Gluc luciferase Z-score": 0.547}
{"smiles": "C1CCN2CC3CC(CN4CCCC[C@H]34)C2C1", "note": "(some centres undefined)", "secreted FVIII-Gluc luciferase Z-score": 1.22}
{"smiles": "O=C(O)c1cc(=O)c2ccccc2[nH]1", "secreted FVIII-Gluc luciferase Z-score": 0.496}
{"smiles": "O=C(N[C@H](CO)[C@H](O)c1ccc([N+](=O)[O-])cc1)C(Cl)Cl", "secreted FVIII-Gluc luciferase Z-score": 0.907}
{"smiles": "O=c1oc2c(O)c(O)cc3c(=O)oc4c(O)c(O)cc1c4c23", "secreted FVIII-Gluc luciferase Z-score": 0.53}
{"smiles": "O=C(O)c1cc(O)c2c(c1)C(=O)c1cccc(O)c1C2=O", "secreted FVIII-Gluc luciferase Z-score": 0.381}
{"smiles": "O=c1cc(-c2ccc(O)c(O)c2)oc2cc(O)cc(O)c12", "secreted FVIII-Gluc luciferase Z-score": -1.34}
{"smiles": "Cc1cc(O)c2c(c1)C(=O)c1cccc(O)c1C2=O", "secreted FVIII-Gluc luciferase Z-score": 0.974}
{"smiles": "Nc1nc2ncc(CNc3ccc(C(=O)NC(CCC(=O)O)C(=O)O)cc3)nc2c(=O)[nH]1", "note": "(centres undefined)", "secreted FVIII-Gluc luciferase Z-score": -0.865}
{"smiles": "COc1cc2cc(Oc3ccc4ccc(=O)oc4c3)c(=O)oc2cc1O", "secreted FVIII-Gluc luciferase Z-score": 0.379}
{"smiles": "Nc1nc2c(ncn2[C@@H]2O[C@H](COP(=O)(O)O)[C@@H](O)[C@H]2O)c(=O)[nH]1", "secreted FVIII-Gluc luciferase Z-score": 0.0522}
{"smiles": "CN1CCc2cc3c(cc2C(=O)Cc2ccc4c(c2C1)OCO4)OCO3", "secreted FVIII-Gluc luciferase Z-score": -0.0429}
{"smiles": "CC(=O)OC1CCC2(C)C(CCC3(C)C2C(=O)C=C2C4CC(C)(C(=O)OCCN5CCCCC5)CCC4(C)CCC23C)C1(C)C", "note": "(centres undefined)", "secreted FVIII-Gluc luciferase Z-score": 0.64}
{"smiles": "CC(C)(S)[C@H](N)C(=O)O", "secreted FVIII-Gluc luciferase Z-score": 0.41}
{"smiles": "O=C(O)CCCCC1CCSS1", "note": "(centres undefined)", "secreted FVIII-Gluc luciferase Z-score": -0.0345}
{"smiles": "C[C@H](CCC(=O)O)[C@H]1CC[C@H]2[C@@H]3C(=O)C[C@@H]4CC(=O)CC[C@]4(C)[C@H]3CC(=O)[C@]12C", "secreted FVIII-Gluc luciferase Z-score": 0.818}
{"smiles": "COc1ccccc1CC(Cc1nc2ccccc2[nH]1)c1nc2ccccc2[nH]1", "note": "(centres undefined)", "secreted FVIII-Gluc luciferase Z-score": 0.163}
{"smiles": "Cn1ccc(O)c(C#N)c1=O", "secreted FVIII-Gluc luciferase Z-score": 0.00283}
{"smiles": "COc1cccc(-c2oc3ccccc3c(=O)c2O)c1", "secreted FVIII-Gluc luciferase Z-score": 0.776}
{"smiles": "Cc1c(-c2ccccc2)oc2cc(O)ccc2c1=O", "secreted FVIII-Gluc luciferase Z-score": -0.0243}
{"smiles": "CC(=O)[C@H]1CC[C@H]2[C@@H]3CCC4=CC(=O)CC[C@]4(C)[C@H]3CC[C@]12C", "secreted FVIII-Gluc luciferase Z-score": 0.00749}
{"smiles": "NCCC(=O)N[C@@H](Cc1cnc[nH]1)C(=O)O", "secreted FVIII-Gluc luciferase Z-score": -1.31}
